Test results from PubChem BioAssay AID770 (SRMLSC, 2007).
Hit rate of the full screen: of about 3,300 compounds, fewer than 10 were called active.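 The calls were made as follows: active = growth inhibition above 90% in viable cell count at a single dose; inactive = growth inhibition below 90%.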 Only a sample is shown.

Experiment: HT29 colon tumor cell growth inhibition, primary screen, imaging, high content imaging, 24 h, CellTiter-Glo (AID 770);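 as to condensed nuclei: share of cells whose nuclear area falls below control median minus 1.5 SD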
Details: HT29 cell number by imaging, at 10 µM, stronger effect = higher value; for condensed nuclei: measured here: percent cells with condensed nuclei
[1] = measured here: ATP CellTiter-Glo viability

Row | SMILES | growth inhibition | growth inhibition [1] [%] | condensed nuclei [%]
1 | CCN1C(=O)CC(N2CCN(c3ccc(OC)cc3)CC2)C1=O (stereo not given) | -5.76% (inactive) | -6.84 | 4.31
2 | CCCOc1ccc(Cc2nn[nH]n2)cc1 | 36.3% (inactive) | 4.03 | 4.59
3 | CC1(C)Cc2c(sc3c2C2=NCCN2C=N3)CS1 | 8.06% (inactive) | 0.86 | 5.47
4 | COC(=O)c1ccc(C2/C(=C(/O)c3ccc(OC)cc3)C(=O)C(=O)N2Cc2ccco2)cc1 (stereo not given) | 26.5% (inactive) | -0.21 | 4.2
5 | COc1cccc(CNc2ncc(Br)cc2Br)c1O | 28.4% (inactive) | 3.03 | 8.79
6 | CC1(C)NC(=O)N(CC(O)COc2cc3ccccc3cc2C(=O)N2CCCCC2)C1=O (stereo not given) | 23.3% (inactive) | -6.38 | 4.21
7 | O=S(=O)(/C=C/c1ccccc1)Nc1ccc2c(c1)OCO2 | -3.8% (inactive) | -13.4 | 3.87
8 | Cc1cc(OCC(=O)Nc2ccc3oc(-c4ccncc4)nc3c2)ccc1Cl | -2.56% (inactive) | -0.21 | 2.42
9 | CN1CCN(CCCN2c3ccccc3Sc3ccc(C(F)(F)F)cc32)CC1 | 95.6% (active) | 87.9 | 15.7
10 | N#CC(C(=O)NC1CC1)c1nc2ccccc2nc1N1CCN(C/C=C/c2ccccc2)CC1 (stereo not given) | -33.2% (inactive) | -7.38 | 1.95
11 | CCOC(=O)CSc1nc(N)c(C#N)c(-c2ccc(OC)cc2)c1C#N | -7.67% (inactive) | -12.5 | 3.97
12 | c1ccc(N2CCN(c3nc(-c4ccccn4)nc4ccccc34)CC2)cc1 | 4.92% (inactive) | -10.8 | 11.6
13 | Cc1ccc(C(=O)C2=C(O)C(=O)N(CCN3CCOCC3)C2c2ccccn2)o1 (stereo not given) | 20.8% (inactive) | 0.76 | 4.96
14 | O=C1NCC(COCC2CC=CCC2)O1 (stereo not given) | 12.9% (inactive) | -2.87 | 2.4
15 | Cc1c(C)c2cc(Cl)c(O)c(CN3CCCC(C)C3)c2oc1=O (stereo not given) | 25.4% (inactive) | -6.25 | 3.35
16 | COC(=O)COn1c(SCC(=O)OC)nc2ccccc2c1=O | 39.9% (inactive) | -6.12 | 2.06
17 | N#CCSc1nc2c(cc1C#N)CCCCCC2 | 27.6% (inactive) | 16.5 | 3.85
18 | CCCCCCc1cc2cc(-c3nnc(-c4ccccc4O)o3)c(=O)oc2cc1O | 47% (inactive) | 17.7 | 6.21
19 | CCn1c(-c2ccco2)n[nH]c1=S | 2.65% (inactive) | -3.63 | 3.02
20 | CN1CCc2c(n(CC(O)CN3C(=O)c4ccccc4S3(=O)=O)c3ccccc23)C1=O (stereo not given) | 3.96% (inactive) | -10.2 | 8.09
21 | Cn1c(=O)c2c3c(sc2n2c(SCC(N)=O)nnc12)CC(C(C)(C)C)CC3 (stereo not given) | -4.56% (inactive) | -15.8 | 3.87
22 | Cc1[nH]c(=O)[nH]c(=O)c1S(=O)(=O)N1CCCC1 | 7.67% (inactive) | -13.2 | 3.07
23 | COc1cccc2c1C(=O)c1c(O)c3c(c(O)c1C2=O)C[C@@](O)(C(=O)CO)C[C@@H]3O[C@H]1C[C@H](N)[C@H](O)[C@H](C)O1 | 84.2% (inactive) | 0 | 0
24 | CN(CCOC(=O)c1cccc(Br)c1)C(C)(C)C | 6.82% (inactive) | 3.02 | 2.48
25 | COc1ccc(C2C(C(C)=O)=C(O)C(=O)N2c2nccs2)cc1OC (stereo not given) | 6.29% (inactive) | -2.95 | 3.31

Row | SMILES | growth inhibition | growth inhibition [1] [%] | condensed nuclei [%]
26 | CC1(C)Cc2c(c(-c3ccccc3Cl)[nH]c(=O)c2C#N)CO1 | -42.2% (inactive) | -17.5 | 1.85
27 | CC1(C)Cc2c(sc3c4nnnn4c4nnnn4c23)CO1 | 6.59% (inactive) | -3.55 | 2.72
28 | CCc1cc(=O)oc2c(CN3CCN(C)CC3)c(O)c(Cl)cc12 | 52.2% (inactive) | -8.76 | 4.11
29 | CCOP(=O)(c1ccccc1)C1(C#N)CCCC1 (stereo not given) | -30.7% (inactive) | -12.2 | 4.43
30 | Cn1c(SCC(=O)N2CCOCC2)nnc1-c1ccc(Cl)cc1Cl | 30.4% (inactive) | -11.5 | 2.99
31 | COc1nc(NS(=O)(=O)c2ccc(C)cc2)nc(C)c1Cl | 9.89% (inactive) | -6.08 | 2.47
32 | CCN(CC)C(=O)COn1c(SCC(=O)N(CC)CC)nc2ccccc2c1=O | 28.8% (inactive) | -9.22 | 5.68
33 | O=C(OCCCN1CCCC1)C1(c2ccccc2)CCCC1 | 3.8% (inactive) | 4.75 | 5.7
34 | N#CC1=C(SCC(=O)c2ccccc2)NC2=C(C(=O)CCC2)C1c1ccco1 (stereo not given) | 77% (inactive) | 12.5 | 20.4
35 | CSc1nc(N2CCCC2)c2c(c1C#N)CC(C)(C)OC2 | -22.4% (inactive) | -13.8 | 2.73
36 | COc1cc(-c2nn3c(COc4ccccc4)nnc3s2)cc(OC)c1OC | 56.5% (inactive) | 9.54 | 5.76
37 | C=CCN=C(C)C1=C(O)CCC1=O | -21.7% (inactive) | -5.99 | 1.55
38 | COC(=O)CSc1nc(C)c(C(C)=O)cc1C#N | 14.2% (inactive) | -9.13 | 4.87
39 | CC(C)Nc1nc(NC(C)C)nc(N(C)n2cnnc2)n1 | -12.4% (inactive) | -9.08 | 2.84
40 | COc1cc(C)nc(N(C)S(=O)(=O)c2ccccc2Cl)n1 | 7.98% (inactive) | -1.53 | 3.59
41 | O=C(NCc1ccccc1)c1ccc(=O)[nH]n1 | -5.75% (inactive) | -8.23 | 3.79
42 | Cc1nc2sc(C#N)c(N)c2c2c1CCCC2 | -26.7% (inactive) | -6.54 | 1.98
43 | COc1ccc(N2CCN(c3oc(COc4ccc(Cl)cc4)nc3C#N)CC2)cc1 | 22.4% (inactive) | 12.5 | 2.73
44 | CCN(CC)c1ccc2cc(C(=O)Nc3ccccn3)c(=O)oc2c1 | 6.44% (inactive) | -4.18 | 2.75
45 | CCOC(=O)N1CCN(c2ncnc3c2cnn3-c2ccc(OC)cc2)CC1 | 17% (inactive) | 5.78 | 3.96
46 | CCN(CC)c1ccc2cc(-c3nnc(-c4ccncc4)o3)c(=O)oc2c1 | 100% (active) | -9.78 | 2.72
47 | COc1ccc(OC)c(C2NC(=O)c3sc(=S)n(-c4ccccc4)c3N2)c1 (stereo not given) | 36.6% (inactive) | 16.9 | 4.81
48 | OCCN1CCN(CCCN2c3ccccc3Sc3ccc(Cl)cc32)CC1 | 95.8% (active) | 77.7 | 11.7
49 | CC1(C)CC(=O)C2=C(C1)N(Cc1ccco1)C(=O)C2(NC(=O)c1cccnc1)C(F)(F)F (stereo not given) | 18.6% (inactive) | -14.4 | 1.91
50 | CCCCOc1ccc(CN(C)c2ncnc(N)n2)cc1 | 56% (inactive) | 22.5 | 6.77

Row | SMILES | growth inhibition | growth inhibition [1] [%] | condensed nuclei [%]
51 | COc1cc(-c2cc(C(F)(F)F)n3ncc(C(=O)O)c3n2)cc(OC)c1OC | -25.6% (inactive) | -14.3 | 2.49
52 | CCOc1nc(SCCOc2ccc(C)cc2)nc(N(C)C)n1 | -2.97% (inactive) | -13.9 | 2.83
53 | N#Cc1c(NCCN)nc(NCc2ccccc2)c2c1CCN(Cc1ccccc1)C2 | 48.7% (inactive) | 41.2 | 7.1
54 | CCCCCCSC1=C(C#N)C(c2ccccc2)CC(=O)N1 (stereo not given) | -14.4% (inactive) | -7.19 | 3.36
55 | O=C1CC(C(=O)O)c2ccccc2N1 (stereo not given) | 10.3% (inactive) | 0.11 | 2.67
56 | CC1(C)CC(N(Cc2ccco2)C(=O)Cc2ccccc2)CCO1 (stereo not given) | 12.6% (inactive) | 0.11 | 2.03
57 | C=C(C)CSC1=C(C#N)C(c2ccsc2)CC(=O)N1 (stereo not given) | -9.27% (inactive) | -4.29 | 1.96
58 | CCOc1ccc(-n2c(SCc3ccc(C#N)cc3)nnc2-c2cccnc2)cc1 | 17.1% (inactive) | -9.28 | 4.78
59 | CCOC(=O)c1cc(CC)sc1NC(=O)C1CC1 | -8.79% (inactive) | -9.23 | 2.27
60 | c1ccc(OCc2nn3c(C4CCCCC4)nnc3s2)cc1 | 0.33% (inactive) | -3.2 | 2.15
61 | O=C(C1=C(O)C(=O)N(CCCN2CCOCC2)C1c1ccccn1)c1cc2ccccc2o1 (stereo not given) | -11.4% (inactive) | -7.9 | 2.31
62 | Cc1cc(C)nc(NC2=NCC(=O)N2c2ccccc2)n1 | -50.8% (inactive) | -10.6 | 3.13
63 | CCOC(=O)/C=c1\s/c(=C(\C#N)C(=O)OCC)n(-c2ccccc2)c1=O | -8.81% (inactive) | -10.2 | 2.51
64 | CN1C(=O)c2ccc(N(C)C)cc2C1=O | -24.1% (inactive) | -7.32 | 1.05
65 | Nc1nonc1-c1noc(N2CCOCC2)n1 | -12.5% (inactive) | -12.3 | 1.72
66 | O=C1CC(c2ccccc2)NC(=O)N1 (stereo not given) | -5.61% (inactive) | 1.46 | 3.08
67 | Cc1cccc(C)c1NC(=O)CSCC(=O)c1ccc(O)c(O)c1 | 24.8% (inactive) | -2.15 | 7.02
68 | COc1ccc(C2NC(=O)NC(O)(C(F)(F)F)C2C(=O)c2ccc(F)cc2)cc1 (stereo not given) | -33.6% (inactive) | 0.76 | 2.45
69 | CCOc1ccc(/C(O)=C2/C(=O)C(=O)N(CCN(CC)CC)C2c2ccco2)cc1 (stereo not given) | -44.4% (inactive) | -11.1 | 3.46
70 | CN1CCN(/C=N/c2sc3c(c2C#N)CCCCC3)CC1 | 45.9% (inactive) | 15.9 | 4.6
71 | CC1(C)Cc2c(C#N)c(OCC(=O)c3ccc(Cl)cc3)nc(-c3ccoc3)c2CO1 | 18.7% (inactive) | 21.9 | 4.85
72 | CCN(CC)c1ccc(C2Nc3cccc4cccc(c34)N2)c(O)c1 | 39.6% (inactive) | 11.2 | 9.18
73 | Cn1c(=O)c2c(nc(Br)n2CCSc2ncccn2)n(C)c1=O | 17.9% (inactive) | 6.9 | 1.48
74 | Nc1nnnn1CC(=O)OCc1cccc(Br)c1 | -17.1% (inactive) | -5.1 | 1.92
75 | Cc1cc(Cn2ccnc2)c(C)cc1Cn1ccnc1 | 13.6% (inactive) | 11.6 | 3.14
